Measurements: PubChem BioAssay (NCI)
About 83,000 compounds went through this panel and 20% of them were active in at least one assay; those are over-represented in the sample as a whole.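 96-well plates, one dose, 48 hours. Percent growth reported; active if below 10.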 Calls of active or inactive are those of the source.

Assays:
Assay in all cases: NCI-60 one-dose screen, 48 h (100 = growth as untreated, 0 = no growth, -100 = all killed)
Settings in all cases: 10 µM
SK-MEL-2 melanoma = system: SK-MEL-2 melanoma
EKVX NSCLC = system: EKVX NSCLC
SN12C renal = system: SN12C renal
UO-31 renal = system: UO-31 renal
TK-10 renal = system: TK-10 renal
ACHN renal = system: ACHN renal
CAKI-1 renal = system: CAKI-1 renal
A498 renal = system: A498 renal
CCRF-CEM leukemia = system: CCRF-CEM leukemia
MOLT-4 leukemia = system: MOLT-4 leukemia
SR leukemia = system: SR leukemia
RPMI-8226 leukemia = system: RPMI-8226 leukemia
OVCAR-8 ovarian = system: OVCAR-8 ovarian
OVCAR-5 ovarian = system: OVCAR-5 ovarian
OVCAR-4 ovarian = system: OVCAR-4 ovarian
SK-OV-3 ovarian = system: SK-OV-3 ovarian
IGROV1 ovarian = system: IGROV1 ovarian
OVCAR-3 ovarian = system: OVCAR-3 ovarian
HS 578T breast = system: HS 578T breast
NCI/ADR-RES ovarian = system: NCI/ADR-RES ovarian

Measured: growth

CN1CCc2c(sc3ncnc(N/N=C/c4ccc5ccccc5c4)c23)C1
inactive: SK-MEL-2 melanoma 103% | EKVX NSCLC 90.4% | SN12C renal 72.4% | UO-31 renal 60.5% | TK-10 renal 110% | ACHN renal 67.2% | CAKI-1 renal 78.2% | A498 renal 106% | CCRF-CEM leukemia 40.6% | MOLT-4 leukemia 63.6% | RPMI-8226 leukemia 42.6% | OVCAR-8 ovarian 78.6% | OVCAR-5 ovarian 88.6% | OVCAR-4 ovarian 73.9% | SK-OV-3 ovarian 96.1% | IGROV1 ovarian 87.9% | OVCAR-3 ovarian 75% | HS 578T breast 62.3% | NCI/ADR-RES ovarian 76.7%
active: SR leukemia 9.62%

OCCNc1oc(-c2ccccc2)nc1[P+](c1ccccc1)(c1ccccc1)c1ccccc1
active: SK-MEL-2 melanoma -31.8% | SN12C renal 2.4% | CCRF-CEM leukemia 9.78% | SR leukemia 1.42% | RPMI-8226 leukemia 3.91% | OVCAR-8 ovarian 7.35% | SK-OV-3 ovarian -3.42% | IGROV1 ovarian -12.9% | OVCAR-3 ovarian -9.22% | HS 578T breast -3.9%
inactive: EKVX NSCLC 23.8% | UO-31 renal 71.8% | TK-10 renal 32.4% | ACHN renal 84.4% | CAKI-1 renal 75.1% | A498 renal 74.6% | MOLT-4 leukemia 10.2% | OVCAR-5 ovarian 31.2% | OVCAR-4 ovarian 10.2% | NCI/ADR-RES ovarian 99%

CCOP(=O)(OCC)O[C@H]1CC[C@]2(C)[C@H]3CC[C@@H]4[C@@H]([C@](C)(O)CCC=C(C)C)CC[C@@]4(C)[C@]3(C)CC[C@H]2C1(C)C
inactive: SK-MEL-2 melanoma 17.1% | EKVX NSCLC 28.2% | UO-31 renal 24.8% | TK-10 renal 36.6% | ACHN renal 28% | CAKI-1 renal 25.2% | A498 renal 52.5% | OVCAR-8 ovarian 32.9% | OVCAR-5 ovarian 44% | OVCAR-4 ovarian 38.8% | SK-OV-3 ovarian 37% | IGROV1 ovarian 55% | OVCAR-3 ovarian 11.1% | HS 578T breast 11.4% | NCI/ADR-RES ovarian 36%
active: SN12C renal -51.7% | CCRF-CEM leukemia -21.2% | MOLT-4 leukemia -15.5% | SR leukemia -7.18% | RPMI-8226 leukemia 2.3%

COc1ccc2cc([C@H](C)C(=O)NCc3ccccc3)ccc2c1
active: NCI/ADR-RES ovarian -10%
inactive: SK-MEL-2 melanoma 31% | EKVX NSCLC 42.5% | SN12C renal 33.5% | UO-31 renal 46.3% | TK-10 renal 65.7% | ACHN renal 54.9% | CAKI-1 renal 34.7% | A498 renal 63.1% | CCRF-CEM leukemia 31% | MOLT-4 leukemia 47% | SR leukemia 29.8% | RPMI-8226 leukemia 25.1% | OVCAR-8 ovarian 32.7% | OVCAR-5 ovarian 53.8% | OVCAR-4 ovarian 53.5% | SK-OV-3 ovarian 40.6% | IGROV1 ovarian 46.9% | OVCAR-3 ovarian 19.9% | HS 578T breast 16.8%

COc1ccc(Nc2nc(N)n(Cc3cccc(Br)c3)n2)cc1
active: SK-MEL-2 melanoma -35.7% | EKVX NSCLC 6.36% | UO-31 renal 0.264% | ACHN renal 1.18% | CAKI-1 renal 8.17% | A498 renal -19.5% | MOLT-4 leukemia 9.01% | RPMI-8226 leukemia 8.38% | OVCAR-4 ovarian 7.22% | HS 578T breast -12.3% | NCI/ADR-RES ovarian 2.23%
inactive: SN12C renal 14.7% | TK-10 renal 24.9% | CCRF-CEM leukemia 10.2% | SR leukemia 12.6% | OVCAR-8 ovarian 26.2% | OVCAR-5 ovarian 21.7% | SK-OV-3 ovarian 22.8% | IGROV1 ovarian 12% | OVCAR-3 ovarian 19.6%

CN(C(=O)c1ccc(C(C)(C)C)cc1)c1sc2c(c1C#N)CCC(=O)C2
inactive: SK-MEL-2 melanoma 97.7% | EKVX NSCLC 68.9% | SN12C renal 17.1% | TK-10 renal 23% | CAKI-1 renal 36.9% | A498 renal 97.6% | MOLT-4 leukemia 29.8% | SR leukemia 13.7% | SK-OV-3 ovarian 101% | HS 578T breast 11.8%
active: UO-31 renal -98.5% | ACHN renal -45.8% | CCRF-CEM leukemia 8.93% | RPMI-8226 leukemia 9.38% | OVCAR-8 ovarian 5.3% | OVCAR-5 ovarian 8.47% | OVCAR-4 ovarian 1.97% | IGROV1 ovarian -34.4% | OVCAR-3 ovarian -69.7% | NCI/ADR-RES ovarian -35.1%

CCOC(=O)CNC(=O)CN(Cc1ccccc1)C(=O)[C@@]1(C)CCC[C@]2(C)[C@H]3CC4C(C(C)C)=C[C@]3(CC[C@H]21)[C@@H]1C(=O)CCC(=O)[C@H]41
active: SR leukemia 8.03%
inactive: SK-MEL-2 melanoma 47.4% | EKVX NSCLC 66.2% | SN12C renal 50% | UO-31 renal 47.9% | TK-10 renal 98.1% | ACHN renal 52.9% | CAKI-1 renal 81.3% | A498 renal 120% | CCRF-CEM leukemia 16.4% | MOLT-4 leukemia 15.8% | RPMI-8226 leukemia 19.8% | OVCAR-8 ovarian 58.3% | OVCAR-5 ovarian 97.8% | OVCAR-4 ovarian 49.4% | SK-OV-3 ovarian 96.6% | IGROV1 ovarian 18.2% | OVCAR-3 ovarian 61.1% | HS 578T breast 52.6% | NCI/ADR-RES ovarian 47.9%
